Measured potencies and affinities stand elsewhere. Calls of active or inactive are those of the source. How the calls were made is not given here.
biological target: Beta-2 adrenergic receptor (Homo sapiens) (UniProt P07550); test: ADRB2 activation measured by internalization – cell-based, FAP fluorogen, flow cytometry, cherry pick 1, dose response (AID 588763); conditions: AM2.2-beta2AR cells, 90 min; series mostly up to 33 µM; activation (receptor internalization): at the top concentration
Sequence (P07550 whole entry, looked up): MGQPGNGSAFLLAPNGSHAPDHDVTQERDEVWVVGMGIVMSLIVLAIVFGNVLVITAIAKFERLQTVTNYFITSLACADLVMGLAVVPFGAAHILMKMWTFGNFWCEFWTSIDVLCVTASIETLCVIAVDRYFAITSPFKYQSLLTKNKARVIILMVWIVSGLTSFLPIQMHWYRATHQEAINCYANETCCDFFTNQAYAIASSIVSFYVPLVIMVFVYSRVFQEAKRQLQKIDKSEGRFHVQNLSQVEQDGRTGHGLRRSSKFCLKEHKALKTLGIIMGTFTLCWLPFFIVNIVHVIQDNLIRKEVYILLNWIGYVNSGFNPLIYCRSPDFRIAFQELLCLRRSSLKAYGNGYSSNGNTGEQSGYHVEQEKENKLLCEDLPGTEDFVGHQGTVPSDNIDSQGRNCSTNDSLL

Activation (receptor internalization), inactive:
COc1ccc(NC(=O)Cn2nnc(-c3ccccc3NC(=O)C3CC3)n2)cc1 -26.4%, N=c1n(CC(=O)c2ccc(Br)cc2)c2ccccc2n1Cc1ccccc1 110%, O=C(c1cc(COc2ccc(F)cc2Cl)on1)N1CC2C[C@@H]3CC1C[C@H](C2)C3 -19%, CC(C)NCC(O)c1cc(O)cc(O)c1 (stereo not drawn) 23.2%, CC1CCN(C(C(=O)Nc2ccc3c(c2)OCO3)c2ccccc2)CC1 (stereo not drawn) 6.59%, COc1ccccc1N1CCN(C(=O)CN(C)S(=O)(=O)c2ccc(C)cc2)CC1 50.6%, CCOc1ccc(NC(=O)Cn2nnc(-c3ccccc3NC(=O)C3CC3)n2)cc1 -7%, COc1ccccc1C(=O)Nc1ccc(S(=O)(=O)N2CCCCC2c2cccnc2)cc1 (stereo not drawn) -6.5%, CCOc1cccc(CN2CCC(Oc3ccc(C(=O)N4CCCC4)cc3)CC2)c1 -17.1%, COC(=O)[C@@H](NC(=O)c1cc(COc2cncc(Cl)c2)on1)c1ccccc1 2.04%, O=C(NC1CCc2ccccc21)c1cc(COc2cncc(Cl)c2)on1 (stereo not drawn) 3.55%, COc1ccc(-c2nc3c4ccccc4ccn3c2CN2CCOCC2)cc1OC -4.07%, N=c1n(CC(=O)c2ccc([N+](=O)[O-])cc2)c2ccccc2n1Cc1ccccc1 101%, COc1cccc(CN2CCC(Oc3ccc(C(=O)N4CCCCC4)cc3)CC2)c1 2.46%, CSc1nc(SCCO)c2sc3nc(-c4ccco4)c4c(c3c2n1)CC(C)(C)OC4 66%, CCOc1cc(-c2nc3ccccn3c2NCC2CCCO2)ccc1O (stereo not drawn) -11.8%, Cc1cc(S(=O)(=O)N2CCOCC2)ccc1OCC(=O)Nc1ccccc1F -7.22%, O=C(COc1ccc(S(=O)(=O)N2CCCCC2)cc1)Nc1ccccc1F -6.13%, COc1ccc(Cn2nc(-c3ccccc3)c(N3CCCCC3)cc2=O)cc1 16.6%, N=c1n(CC(=O)c2ccc([N+](=O)[O-])cc2)c2ccccc2n1Cc1ccc(Cl)cc1 103%, O=C(Nc1ccc2oc(-c3ccccc3F)nc2c1)c1ccc2c(c1)OCCO2 22.6%, Fc1ccc(Sc2nc(-c3ccccc3)nnc2C(F)(F)F)cc1 101%, NC(=O)CC(NC(=O)c1ccccc1)c1ccc(N2CCN(c3ccccn3)CC2)c([N+](=O)[O-])c1 (stereo not drawn) 14.7%, COc1ccccc1N1CCN(C(=O)CN(C)S(=O)(=O)c2cc(C)ccc2OC)CC1 77.6%, CN(C)S(=O)(=O)c1cccc(NC(=O)c2ccc(N3CCOCC3)c([N+](=O)[O-])c2)c1 109%, COc1ccccc1-c1cc(C(F)(F)F)nc(S(=O)(=O)CCCC(=O)N2CCCCC2C)n1 (stereo not drawn) 91.2%, O=C(Nc1ccc(S(=O)(=O)N2CCCCC2c2cccnc2)cc1)c1ccccc1F (stereo not drawn) 27.6%, O=C(Nc1ccc2nc(-c3cccs3)c(-c3cccs3)nc2c1)N1CCOCC1 20.4%, CCN(CC)CCNc1ncnc2c1sc1nc(N3CCCC3)c3c(c12)CC(C)(C)OC3 69.5%, CCOc1ccc(NC(=O)COc2ccc(S(=O)(=O)N3CCOCC3)cc2)cc1 6.39%

outcome, inactive:
COc1ccc(OC)c(S(=O)(=O)N(C)CC(=O)N2CCN(c3ccccc3F)CC2)c1, COCC(C)NC(=O)CCS(=O)(=O)c1nc(-c2ccc(OC)cc2)cc(C(F)(F)F)n1 (stereo not drawn), COc1ccc(OC)c(S(=O)(=O)N(C)CC(=O)N2CCN(c3ccc(F)cc3)CC2)c1

Source: PubChem BioAssay AID588763 (NMMLSC, 2011)
